The source of these data is PubChem BioAssay (NCATS).

For assay [1], the system named is Zika virus NS2B-NS3 protease (linked construct). Put plainly: Primary screen NINDS Rhodamine qHTS for Zika virus inhibitors (AID 1347160). Further: nearly all actives have a fitted effect of over 55% in size. Further: potency means the concentration at half of the fitted maximal effect. An outline of the steps:
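Rhodamine110-peptide cleavage (1.5 µM substrate) by 25 nM linked NS2B-NS3 enzyme at pH 8.0 (Tris, Tween 20), after 15 min RT preincubation with compounds; 15-min fluorescence change normalized to controls and Hill-fitted.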

A short description of assay [2]: HPAF-II Cancer Cell Toxicity qHTS against the NCATS CANVASS Library (AID 1347346). Further: nearly all actives have a fitted effect of over 55% in size. Further: potency means the concentration at half of the fitted maximal effect. On activity change, negative = cytotoxicity: series mostly up to about 38 µM; on the % scale 0 is the no-effect control and ±100 the full control effect. An outline of the steps: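 1000 HPAF-II cells/well; 4 h pre-incubation; 11-pnt compound titration; 72 h, 37 degrees C/5% CO2; CellTiter-Glo, 15 min RT; luminescence read.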
(qHTS replaces the single test concentration by a dilution series.)

Assay [3] in a line: OV-SAHO Cancer Cell Toxicity qHTS against the NCATS CANVASS Library (AID 1347348). Further: nearly all actives have a fitted effect of over 55% in size. Further: potency means the concentration at half of the fitted maximal effect. On activity change, negative = cytotoxicity: series mostly up to about 38 µM; on the % scale 0 is the no-effect control and ±100 the full control effect. An outline of the steps:
(§1)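 Viability was assessed by adding CellTiter-Glo reagent to treated cultures and reading luminescence after 15min at room temperature. Treatment lasted 72 h at 37 degrees C/5% CO2, using an 11-point series on 1000 cells/well.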

A short description of assay [4]: U-118MG Cancer Cell Toxicity qHTS against the NCATS CANVASS Library (AID 1347351). Further: series mostly up to about 38 µM; on the % scale 0 is the no-effect control and ±100 the full control effect. The procedure, abridged:
as §1

A short description of assay [5]: COV-362 Cancer Cell Toxicity qHTS against the NCATS CANVASS Library (AID 1347352). Further: series mostly up to about 38 µM; on the % scale 0 is the no-effect control and ±100 the full control effect. The procedure, abridged: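 1000 cells/well, 4 h pre-incubation 37 °C/5% CO2; 11-pnt titration; 72 h; CellTiter-Glo 15 min RT, luminescence.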
Assay [6] in a line: HEK293 18hr Apoptosis Induction qHTS against the NCATS CANVASS Library (AID 1347357). Further: 0% is about no effect. The procedure, abridged: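 HEK293 cells (500 per well, DMEM with 10% FBS) were treated with natural products, incubated 18 hours at 37 degrees C, then caspase-3/7 activity was read by Caspase-Glo luminescence after 15 min at room temperature.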
Assay [7] is described as follows: HPAF-II 12hr Apoptosis Induction qHTS against the NCATS CANVASS Library (AID 1347358). Further: 0% is about no effect. An outline of the steps:
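Caspase-Glo 3/7 luminescence (DEVD substrate) reports caspase activity in HPAF-II cells after 12 h compound treatment at 37 degrees C. Compounds were tested in an 11-point series. Doxorubicin served as control.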

A short description of assay [8]: HEK293 24hr Apoptosis Induction qHTS against the NCATS CANVASS Library (AID 1347359). Further: 0% is about no effect. An outline of the steps:
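HEK293 cells (500/well, DMEM + 10% FBS) were exposed to compounds in an 11-point series for 24 hours at 37 degrees C, then caspase-3/7 activity was read by Caspase-Glo DEVD luciferase luminescence after 15 min.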

Assay [9] can be described thus: HPAF-II 18hr Apoptosis Induction qHTS against the NCATS CANVASS Library (AID 1347360). Further: 0% is about no effect. An outline of the steps: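 HPAF-II cells (500/well, DMEM + 10% FBS) were exposed to compounds for 18 hours at 37 degrees C. Caspase-3/7 activity was then read by Caspase-Glo 3/7 luminescence after 15 min at room temperature.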
A short description of assay [10]: HEK293 12hr Apoptosis Induction qHTS against the NCATS CANVASS Library (AID 1347361). Further: potency means the concentration at half of the fitted maximal effect. On caspase activation: 0% is about no effect. The procedure, abridged:
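Read-out: Caspase-Glo 3/7 luminescence (DEVD substrate), 15 min RT. Preceded by 12 h compound exposure of HEK293, 500 cells/well, 11-pt qHTS titration; doxorubicin titration as control.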

Assay [11] concerns the target Luciferin 4-monooxygenase (Photinus pyralis) (UniProt P08659). Put plainly: Firefly luciferase counterscreen qHTS: Assay Interference Panel against the NCATS CANVASS Library (AID 1347363). Further: series mostly up to about 57 µM; 0% is about no effect. The procedure, abridged:
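Purified P. pyralis luciferase was added to compounds (11-point series) preincubated 15 min at room temperature with substrate containing 0.013 mM D-luciferin and 0.013 mM ATP; luminescence was read after 5 min.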
Background: A counterscreen serves to expose hits that act by an unwanted route or on another target.

Assay [12] in a line: MCF7 Cancer Cell Toxicity qHTS against the NCATS CANVASS Library (AID 1347369). Further: potency means the concentration at half of the fitted maximal effect. The procedure, abridged: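 MCF7, 500 cells/well; cpds 11-pt qHTS; 72 hr, 37C/5% CO2; CellTiterGlo ATP luminescence.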
The nature of assay [13]: qHTS for ATAD5 Antagonist screened against the NCATS CANVASS Library (AID 1347370). Further: nearly all actives have a fitted effect of over 65% in size. Further: potency means the concentration at half of the fitted maximal effect. The procedure, abridged: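 HEK293T-ATAD5 luc reporter, 2000 cells/well; 5hr attach; cpd + 10 uM 5-FUrd; 16hr 37C, 5% CO2. Readouts: CellTiter-Fluor fluorescence (1hr), then Amplite luciferase luminescence (30min RT).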
Assay [14] is described as follows: J3T Cancer Cell Toxicity qHTS against the NCATS CANVASS Library (AID 1347371). Further: potency means the concentration at half of the fitted maximal effect. The procedure, abridged: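 Dog glioma J3T, 500 cells/well; cpd 11-pt qHTS; 72 hr, 37C/5% CO2; CellTiterGlo ATP luminescence readout.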
Assay [15] deals with Nuclear receptor subfamily 1 group I member 3 (Homo sapiens) (UniProt Q14994). Put plainly: qHTS for Constitutive Androstane Receptor (CAR) Antagonist screened against the NCATS CANVASS Library (AID 1347372). Further: potency means the concentration at half of the fitted maximal effect. The procedure, abridged:
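Cells were seeded and left 4hr to attach, then received compound at 11 concentrations and 50 nM CITCO. Following 24hr incubation, fluorescence viability and luciferase luminescence were read sequentially.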

Assay [16] can be described thus: 10-beta competent E. coli microbial cell viability qHTS against the NCATS CANVASS Library (AID 1347376). Further: series mostly up to about 46 µM; 0% is about no effect. An outline of the steps:
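Luminescence from BacTiter-Glo ATP detection served as the viability read-out; bacteria (0.2 OD) had been incubated overnight at 37C with pin-transferred compounds at 11 concentrations.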

Assay [17] in a line: qHTS for Inflammasome Signaling Inhibitors: IL-1-beta AlphaLISA screen against the NCATS CANVASS Library (AID 1347379).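 Further: human THP-1 cells primed with LPS then triggered with ATP.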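 On activity change, negative = inhibition: secreted IL-1B measured as AlphaLISA emission at 615 nm; on the % scale 0 is the no-effect control and ±100 the full control effect; lower signal means less IL-1B release which is the wanted effect.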 An outline of the steps: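 THP-1, 1 hr compound pre-incubation, then LPS 250 ng/mL + ATP 1.25 mM (final); 16 hr total with compound; IL-1B AlphaLISA, ex 680/em 615 nm; 11-point qHTS, up to 57.5 uM final.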
The nature of assay [18]: Inflammasome Signaling qHTS Counterscreen: IL-1-beta AlphaLISA counterscreen against the NCATS CANVASS Library (AID 1347381).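 Further: cell-free check with purified IL-1β in medium and no THP-1 cells; series mostly up to about 57 µM; 0% is about no effect.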 The procedure, abridged: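 Here, no cellular stimulation occurs; compounds in an 11-point series meet 4 pg purified IL-1-beta directly. Bead-based AlphaLISA detection follows (1 h acceptor/antibody, then 30 min donor, dark, room temperature), with excitation at 680 nm.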

Assay [19] is described as follows: Cytotoxicity qHTS for assessment of Hepg2 cells membrane integrity screened against the NCATS CANVASS Library (AID 1347387). The procedure, abridged:
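LDH release read by fluorescence (560 nm ex/590 nm em) after CytoTox-ONE addition and 10 min RT; signal tracks lysed cells. HepG2, 2000 cells/well, plated overnight; compound 5 hr, 37C, 5% CO2, final 0.59 nM - 46 uM, 11 points.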

Assay [20] can be described thus: Vero-766 cells viability qHTS against the NCATS CANVASS Library: Counterscreen for Zika virus inhibition assay (AID 1347394). Further: nearly all actives have a fitted effect of over 60% in size. Further: potency means the concentration at half of the fitted maximal effect. The procedure, abridged: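 Uninfected Vero 766 (African green monkey) cells, 1000/well, attached overnight, then exposed 72 h at 37C to compounds (11-point qHTS). Viability read by CellTiter-Glo luminescence; media-only wells served as 100% inhibition.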

Unmarked numbers belong to inactive results. Records with an inconclusive call do not appear. Calls of active or inactive are those of the source. The call rests on the fitted dose curve; in most records, active means well fitted curve in the direction sought with a large enough effect; inconclusive means small, poorly fitted or top-dose-only effect, or another doubt; inactive means no such curve, though single readings can be large; an effect the other way counts as inactive or inconclusive.

Sequence of Luciferin 4-monooxygenase (Photinus pyralis) (P08659 whole entry, looked up): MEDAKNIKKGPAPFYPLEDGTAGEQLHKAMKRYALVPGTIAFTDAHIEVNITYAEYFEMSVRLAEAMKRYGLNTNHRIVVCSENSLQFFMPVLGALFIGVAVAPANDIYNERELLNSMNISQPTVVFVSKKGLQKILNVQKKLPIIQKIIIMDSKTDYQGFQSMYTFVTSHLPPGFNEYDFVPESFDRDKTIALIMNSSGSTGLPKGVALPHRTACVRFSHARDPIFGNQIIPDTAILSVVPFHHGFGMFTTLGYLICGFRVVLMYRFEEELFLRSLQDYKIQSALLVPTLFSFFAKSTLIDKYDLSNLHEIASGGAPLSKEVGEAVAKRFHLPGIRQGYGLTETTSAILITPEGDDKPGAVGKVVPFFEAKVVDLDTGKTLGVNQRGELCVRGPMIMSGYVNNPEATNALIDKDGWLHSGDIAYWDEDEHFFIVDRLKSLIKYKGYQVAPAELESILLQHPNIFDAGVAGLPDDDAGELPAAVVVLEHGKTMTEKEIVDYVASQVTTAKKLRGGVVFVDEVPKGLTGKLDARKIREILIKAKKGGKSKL
Sequence of Nuclear receptor subfamily 1 group I member 3 (Homo sapiens) (Q14994 whole entry, looked up): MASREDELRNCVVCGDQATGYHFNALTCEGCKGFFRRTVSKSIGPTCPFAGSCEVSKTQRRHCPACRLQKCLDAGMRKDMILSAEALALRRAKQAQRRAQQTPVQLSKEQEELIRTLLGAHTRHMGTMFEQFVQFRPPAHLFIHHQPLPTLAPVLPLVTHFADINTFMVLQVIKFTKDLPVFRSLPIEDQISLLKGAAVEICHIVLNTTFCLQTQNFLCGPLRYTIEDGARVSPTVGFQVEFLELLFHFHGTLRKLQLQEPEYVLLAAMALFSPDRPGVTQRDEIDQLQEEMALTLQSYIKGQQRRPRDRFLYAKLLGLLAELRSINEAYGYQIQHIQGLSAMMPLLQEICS

As for `CC(=O)NC[C@@H]1O[C@H](CC/C=C(C)/C(C)=C/C=O)[C@H](C)C[C@H]1O`, the Potency in [1] is 49.3 µM (active). Further, the Potency result in assay [2], in assay [3], in assay [4], in assay [5], in assay [6] and in assay [7] was “inactive” in each case. The Potency result in assay [8], in assay [9], in assay [10], in [11], in [12] and in assay [13] was “inactive” each time. Moreover, the Potency result in [14], in assay [15], in [17] and in assay [20] was “inactive” throughout. Moreover, the compound was called inactive in assay [16], in assay [18] and in assay [19].
As for `COc1ccc2oc3c(OC)c(OC)c(OC)c(OC)c3c(=O)c2c1`, the Potency result in [1] was “inactive”. The activity change, negative = cytotoxicity in [2] is -3.19% [at 7.64 µM]; in [3], -19.6% [at 7.64 µM]; in assay [4], 3.45% [at 7.64 µM]; in assay [5], -3.36% [at 7.64 µM]; in [12] it was 0.434% [at 9.17 µM]; in assay [14], -8.53% [at 9.19 µM]. Besides, the caspase activation in [6] is 2.9% [at 9.19 µM]; in assay [7] it was 5.91% [at 9.19 µM]; in assay [9], 4.09% [at 9.19 µM]; in assay [10], 10.6% [at 9.19 µM]. In [8], the activation was -1% [at 9.19 µM]. For the same compound, the activity change, negative = inhibition in assay [11] was -22.3% [at 11.5 µM]; in assay [13] it was -20.5% [at 9.19 µM]; in assay [15], 22.2% [at 9.19 µM]; in assay [18], 10.5% [at 11.5 µM]. In addition, the activity change, negative = cytotoxic in assay [16] is -7.99% [at 9.19 µM]; in assay [20] it was -1.29% [at 9.19 µM]. For the same compound, the outcome in assay [17] was “inactive [at 11.5 µM]”. For the same compound, the cytotoxicity (LDH release) in [19] is -0.617 [at 9.19 µM].
Take `C/C=C/C(=O)[C@@H](C)C1=CC(=O)C2=C(O[C@@]34CC[C@H](O)C(C)(C)[C@@H]3CC[C@H](C)[C@@]4(C)C2)C1=O`: the Potency is 49.3 µM (active) in assay [1]; 3.75 µM (active) in assay [2]; 6.66 µM (active) in [3]; 9.35 µM (active) in assay [10]; 13.1 µM (active) in assay [12]; 7.41 µM (active) in assay [13]. Also, the Potency in assay [14] is 5.26 µM (active); in [15], 20.9 µM (active); in assay [17] it was 3.43 µM (active); in assay [20], 18.6 µM (active). In addition, the Potency entry in assay [11] is “inactive”. The call in [16], in [18] and in assay [19] was inactive.
On to `C[C@@H]1C(=O)[C@]23CC[C@H]1C[C@]21O[C@H]2C(C)(C)C=CC(=O)[C@]23COC1=O`, for which the Potency result in assay [1], in assay [2], in assay [3], in assay [4], in assay [5] and in assay [6] was “inactive” in each case. The Potency result in assay [7], in assay [8], in [9], in [10], in assay [11] and in [12] was “inactive” in each case. For the same compound, the Potency entry in assay [13], in [14], in assay [15], in assay [17] and in assay [20] was “inactive” each time. For the same compound, the call in assay [16], in [18] and in assay [19] was inactive.
For `C=C1C[C@@]23C=CC(=O)[C@@](C)(CCC(=O)Nc4c(OC5O[C@H](CO)[C@@H](O)[C@H](O)[C@H]5O)ccc(C(=O)O)c4O)C2C[C@@H]1CC3` (some centres undefined), the Potency in [1] is 39.2 µM (active). The Potency entry in assay [2], in assay [3], in assay [4], in assay [5], in assay [6] and in assay [7] was “inactive” each time. Further, the Potency entry in assay [8], in assay [9], in assay [10], in assay [11], in assay [12] and in assay [13] was “inactive” throughout. For the same compound, the Potency result in assay [14], in [15], in [17] and in [20] was “inactive” in each case. Moreover, the result in [16], in assay [18] and in assay [19] was inactive.
